Screening results deposited in PubChem BioAssay by National Center for Advancing Translational Sciences (NCATS).
FBPA Giardia inh = inhibitors of Giardia lamblia fructose-1,6-bisphosphate aldolase. hit rate 0.71% among 290,000. Potency, µM (highest dose often 59.6 µM), hits mostly inhibitors. A8B2U2. purified Giardia FBPA. AID 2451; active = well fitted inhibition curve with a large enough effect; inconclusive = small, poorly fitted or top-dose-only effect, or effect the other way; note: nearly all actives have a fitted effect of over 55% in size
Target sequence (A8B2U2 whole entry, looked up): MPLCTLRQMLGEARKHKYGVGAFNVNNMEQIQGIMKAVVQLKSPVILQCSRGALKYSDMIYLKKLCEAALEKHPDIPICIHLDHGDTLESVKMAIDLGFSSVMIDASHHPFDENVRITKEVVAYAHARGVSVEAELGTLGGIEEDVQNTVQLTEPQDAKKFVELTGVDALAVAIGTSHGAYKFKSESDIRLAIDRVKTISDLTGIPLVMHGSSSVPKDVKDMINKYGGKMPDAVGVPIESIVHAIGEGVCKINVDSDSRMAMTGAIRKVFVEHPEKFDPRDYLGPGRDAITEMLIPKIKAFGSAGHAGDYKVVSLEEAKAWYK
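Giardia FBPA (40 nM reagent) was preincubated 10 min at RT with compound (up to 57.5 uM final), then substrate plus GAPDH/TPI/NAD/arsenate coupling system with diaphorase/resazurin was added; resorufin fluorescence (525/598 nm) was read after 20 min.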
VACV Venus inh = vaccinia inhibition (Venus reporter); hit rate 0.46% among 330,000; Vaccinia virus Venus reporter expression, fluorescence; Potency, µM (doses to about 36.5 µM), hits mostly inhibitors; calls by dose curve; tested in A549 cells; note: nearly all actives have a fitted effect of over 30% in size
Vaccinia mCherry = vaccinia inhibition (mCherry reporter); Potency, µM (top dose mostly 36.5 µM), most hits filed as inhibitors; hit rate 0.63% among 310,000; Vaccinia virus mCherry reporter infection, fluorescence; calls by dose curve; tested in A549 cells; note: nearly all actives have a fitted effect of over 35% in size
FMDV antiviral = foot and mouth disease virus antiviral activity | FMDV antiviral cell-based qHTS | Potency, µM (titrated, usually from 57.9 µM), actives largely listed as inhibitors | hit rate 1.2% among 410,000 | AID 1159524; calls by dose curve; tested in HEK293T cells; note: read-out not given here; nearly all actives have a fitted effect of over 45% in size
Numbers stand for hits; i = inactive; ? = inconclusive; nt = not tested or not shown; [ ] = dose if it differs, or a comment. Rows were chosen to be rich in hits. Some 2.2% of all compounds tested hit in one or more screens of this group.

SMILES | FBPA Giardia inh | VACV Venus inh | Vaccinia mCherry | FMDV antiviral
CCCn1c(CC)nc([N+](=O)[O-])c1Sc1ccc(F)cc1 | i | nt | nt | 18µM
Cc1cc(C(=O)COC(=O)c2cccc(NS(C)(=O)=O)c2)c(C)n1CC1CCCO1 (configuration not stated) | nt | i | i | 11µM
CCSc1nnc(NC(=O)c2nc(S(=O)(=O)Cc3ccc(F)cc3)ncc2Cl)s1 | nt | i | i | 8.91µM
COc1cc(C(=O)ON=C2C(C)=CC(=O)C=C2C)cc(OC)c1OC | ? | nt | nt | i
CC1CCN(Cc2c(C(=O)N/N=C/c3ccccc3O)nnn2-c2nonc2N)CC1 | i | ? | 2µM | i
CC(C1CC2CCC1C2)N1CC(O)=C(c2nc3ccccc3[nH]2)C1=N (configuration not stated) | i | 5.01µM | 7.08µM | i
CC(C)c1ccc(/C=C/C(=O)NC(=S)NN2CCOCC2)cc1 | nt | nt | nt | i
Nc1ccc(N(CCO)CCO)cc1 | 5µM | i | i | i
C=CC(=O)N1C/C(=C/c2ccccc2)C(=O)/C(=C\c2ccccc2)C1 | nt | 8.9µM | ? | 7.9µM
O=C(Oc1ccc[nH]c1=O)c1ccccc1 | nt | i | i | i
COc1ccc(-c2csc3ncnc(N4CCN(c5ccccc5)CC4)c23)cc1 | i | i | i | 17.8µM
O=C(CC1Sc2ccccc2NC1=O)NNc1ccc(Cl)cc1Cl (configuration not stated) | nt | ? | 4.5µM | i
O=c1[nH]nc(SCCS(=O)(=O)c2ccc(F)cc2)n1-c1ccccc1 | i | 2.2µM | 1.3µM | ?
C=CCn1c(-c2ccc(OC)cc2)csc1=Nc1c(C)n(C)n(-c2ccccc2)c1=O | i | ? | nt | 22.4µM
COc1ccc(OC)c(NC(=O)CSc2nc(=O)n(CCN(C)C)c3c2CCC3)c1 | nt | i[7.34 µM] | i[7.34 µM] | i
Cc1ccnc2c1ccc1cccnc12 | nt | ? | 4.5µM | i
Nc1ncnc2c1ncn2C1O[C@H](CO)[C@@H](O)[C@@H]1O (some centres not stated) | nt | i | i | i
CNc1c(Br)cc(C(O)C2=CCc3ccccc32)cc1Br (configuration not stated) | nt | i | i | nt
COc1ccc(-c2nc(CCl)cs2)cc1 | i | nt | nt | i
CC(=O)OC1C[C@@]2(C)C(c3ccoc3)C[C@H]3O[C@@]32[C@@]2(C)C(=O)C(O)=C3C(C)(C)C(=O)C=C[C@]3(C)C12 (some centres not stated) | i | 8.91µM | 7.08µM | 7.94µM
COC(=O)c1[nH]c2ccc(C)cc2c1NC(=O)CN1CCN(c2ccc(F)cc2)CC1 | i | i | ? | 25.1µM
N=c1c2c(ncn1CCCO)Oc1c(ccc3ccccc13)C2c1ccccc1 (configuration not stated) | i | nt | nt | i
CC(=O)OC1CC(OC(C)=O)[C@]2(C)C(CC(OC(C)=O)[C@]3(C)C2CC[C@@]2(C)C(c4ccoc4)C[C@H]4O[C@]432)C1(C)C (some centres not stated) | i | i | i | i
CCOC(=O)c1ccc(N=c2sc(C(=O)OC)cc(=O)n2-c2ccc(C(=O)OCC)cc2)cc1 | i | i | i | 20µM
O=C1C(=O)c2ccccc2C([O-])=C1[n+]1ccccc1 | i | nt | nt | 22.4µM
SMILES | FBPA Giardia inh | VACV Venus inh | Vaccinia mCherry | FMDV antiviral
Cc1cc(Nc2ccc(Cl)cc2)nc(NCc2ccccc2)n1 | i | ? | 11.2µM | 31.6µM
COCCNc1nc(N)c([N+](=O)[O-])c(NC2CCCCC2)n1 | i | i | i | i
CCC(C)(C)C(=O)Nc1ncc(S(=O)(=O)c2ccc([N+](=O)[O-])cc2)s1 | i | ? | ? | ?
CCCN1CCC(=O)N(CCSc2ccc(Br)cc2)CC1 | i | nt | nt | nt
CCOC(=O)C(=Cc1cc(=O)c(OC)co1)C(=O)OCC | i | nt | nt | 8.91µM
Cc1cc(C(=O)COC(=O)c2ccc3c(c2)OCO3)c(C)n1Cc1cccs1 | i | nt | nt | i
O=C(CCCN1C(=O)c2cccc3cccc(c23)C1=O)N1CCN(c2ccc(F)cc2)CC1 | i | i | i | 22.4µM
CCOC(=O)Cc1csc(NC(=O)c2ccc(N3CCOCC3)cc2[N+](=O)[O-])n1 | nt | nt | nt | 17.8µM
S=c1[nH]nc(COc2ccccc2)n1/N=C/C(Cl)=C/c1ccccc1 | i | nt | nt | 35.5µM
O=C(N/N=C(\c1ccccc1)c1cccnc1)c1cccc(F)c1 | i | ? | 3.16µM | ?
Cc1cc2ccccc2c[n+]1C1CCCCC1 | nt | i | i | nt
O=C1ON=C(c2ccccc2)/C1=C/c1cccnc1 | i | nt | nt | i
CCN1C(Br)=CCc2ccccc21 | nt | i | i | nt
CC(=O)/C(=C/c1ccccc1)C(=O)Nc1ccccc1C | i | ? | ? | 14.1µM
CCCCS(=O)(=O)N1C2=NC(C(=O)OC)=C(C(=O)OC)[C@@H]3Nc4ccccc4[C@]23C[C@H]1C(=O)OC | i[12.9 µM] | nt | nt | nt
COc1ccc(-c2nc(-c3ccc(NC(=O)c4ccc(Br)o4)cc3)no2)cc1OC | i | 31.6µM | nt | i
CCOC(=O)C1CCN(C(c2cccnc2)c2c(NC(=O)c3ccco3)sc(C)c2C)CC1 (configuration not stated) | i | ? | ? | 25.1µM
NNC(=O)c1cc2c(N3CCC(Cc4ccccc4)CC3)ncnc2s1 | i | i | i | 14µM
Cc1cc(NCCN)nc2ccccc12 | i | i | i | i
Oc1ccc(C[C@H]2CNCCN2CCc2cc(C(F)(F)F)cc(C(F)(F)F)c2)cc1 | nt | i | i | i
COc1cccc(C2CC(c3ccc(Br)cc3)=NN2C(=O)c2ccncc2)c1OC (configuration not stated) | i | ? | 14.1µM | ?
CCOC(=O)c1ccc(NC(=O)Cn2cc(C(=O)c3ccc(Cl)cc3)c(=O)c3ccc(C)nc32)cc1 | nt | i | i | i
CC(C)Cn1c(N)c(C(=O)COC(=O)/C=C/c2cccs2)c(=O)n(C)c1=O | i | i | i | 17.8µM
COC(=O)CCn1c(C)cc(C(=O)COc2ccccc2C(N)=O)c1C | i | i | i | 16µM
C#CCOCCOCCOCCNc1nc(N2CCN(C(=O)CCCCCCCCCCNC(=O)[C@H]([C@@H](C)CC)n3cc(CCCCN=C(N)N)nn3)CC2)nc(N2CCN(C(=O)CCCCCCCCCCNC(=O)[C@H](CO)n3cc(CCCCCN)nn3)CC2)n1 | nt | 7.08µM | ? | ?
SMILES | FBPA Giardia inh | VACV Venus inh | Vaccinia mCherry | FMDV antiviral
COc1ccccc1CNc1nc(-c2ccccc2OC)nc2ccccc12 | i | nt | nt | i
COc1ccc(SCC(Cc2ccccc2)N2CCN(CC(C)C)CCC2=O)cc1 (configuration not stated) | i | nt | nt | nt
COc1cccc2sc(Nc3nnc(-c4cccs4)o3)nc12 | ? | ? | ? | i
CSc1ccc(C(=O)N2CCc3c(cnc(C)c3CNC(=O)c3cncs3)C2)cc1 | nt | i | i | i
Cc1cc[n+](CC(=O)c2ccc(F)cc2)c2ccccc12 | nt | i | i | nt
COc1ccc(/C=C/C(=O)c2cc(F)ccc2OC(=O)c2ccccc2)cc1OC | nt | ? | ? | 28.2µM
